Assay [1] deals with Zika virus NS2B-NS3 protease (unlinked complex). Kind of assay: Primary screen GU Rhodamine qHTS for Zika virus inhibitors: Unlinked NS2B-NS3 protease assay (AID 1347159). Further: nearly all actives have a fitted effect of over 60% in size. Further: potency means the concentration at half of the fitted maximal effect. An outline of the steps: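 Percent inhibition derives from the 15-min fluorescence change (ex 480, em 540 nm), normalized to no-enzyme and no-inhibitor wells. Reactions contained 25 nM NS2B-NS3 complex and 1.5 microM substrate in 10 mM Tris-HCl pH 8.0.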

The subject of assay [2] is Zika virus NS2B-NS3 protease (linked construct). Briefly: Primary screen NINDS Rhodamine qHTS for Zika virus inhibitors (AID 1347160). Further: nearly all actives have a fitted effect of over 55% in size. In short, it runs like this:
(§1)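 In 10 mM Tris-HCl pH 8.0 containing 0.01% Tween 20, linked NS2B-NS3 protease (25 nM final) is exposed to test compounds for 15 min. Cleavage of 1.5 microM Rhodamine110 substrate is tracked by fluorescence over 15 min.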

The nature of assay [3]: Confirmatory screen NINDS Rhodamine qHTS for Zika virus inhibitors (AID 1347161).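 Further: purified Zika NS2B-NS3 protease with linked NS2B cofactor domain and Rhodamine110 peptide substrate; series mostly up to about 110 µM; nearly all actives have a fitted effect of over 60% in size.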 An outline of the steps: as §1
A general note: Quantitative high-throughput screening tests each substance at several concentrations.

Assay [4] concerns Zika virus NS2B-NS3 protease (linked). Briefly: 384 well plate NINDS AMC confirmatory qHTS for Zika virus inhibitors (AID 1347163). Further: potency means the concentration at half of the fitted maximal effect; nearly all actives have a fitted effect of over 50% in size. The settings on record: Recombinant NS2B-NS3 protease, Ac-VKTGKR-AMC fluorescence. An outline of the steps: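 Linked protease 5/30/60 nM final; cpds up to 1 mM final, ~15 min preinc. Substrate Ac-VKTGKR-AMC 30 microM final. RT, dark, 25 min; FI ex 355/em 460; normalized to no-enzyme/no-inhibitor ctrls.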

Records with an inconclusive call do not appear. Where a call stands in place of a potency, no number is given. Activity calls are given as the source filed them. The call rests on the fitted dose curve; in most records, active means well fitted inhibition curve with a large enough effect; inconclusive means small, poorly fitted or top-dose-only effect; inactive means no such curve, though single readings can be large or run the other way.

With `C[C@@](O)(COc1ccc(C#N)cc1)C(=O)Nc1ccc(C#N)c(C(F)(F)F)c1`, the Potency entry in assay [1] and in assay [2] was “inactive” throughout.

Consider `CC(C)(C)c1cc(C(C)(C)C)c2c(c1)C(O)(C(F)(F)F)C(=O)O2` (stereo not given), for which the Potency in assay [1] was 7.94 µM (active).

Take `CCc1c(C(=O)C(N)=O)c2c(OCC(=O)OC)cccc2n1Cc1ccccc1`: the Potency entry in assay [1] and in assay [2] was “inactive” each time.

Turning to `CN[C@H]1[C@H](O)[C@H](O[C@@H]2[C@@H](O)[C@H](O[C@H]3O[C@H]([C@H](C)O)[C@@H](O)[C@H](O)[C@H]3N)[C@@H](N)C[C@H]2N)OC[C@@]1(C)O`, the Potency entry in assay [1] and in assay [2] was “inactive” each time.

Take `C[C@H]1C(=O)O[C@H]2[C@H](O)[C@]34C5OC(=O)[C@]3(O[C@@H]3OC(=O)[C@H](O)C34[C@H](C(C)(C)C)[C@H]5O)C12O` (stereo not given in full): the Potency result in assay [1] and in assay [2] was “inactive” each time.

As to `CC(=O)OC12C(O)C(C)C3(O)C4C=C(C)C(=O)C4CC(CO)=CC3C1C2(C)C` (stereo not given), the Potency entry in assay [1] was “inactive”.

For `COC1CC(OC2CCC3(C=O)C(CCC4C3CCC3(C)C(C5=CC(=O)OC5)CCC43O)C2)OC(C)C1OC1OC(CO)C(O)C(O)C1O` (stereo not given), the Potency entry in assay [1] and in assay [2] was “inactive” in each case.

Consider `N#CC(OC1OC(COC2OC(CO)C(O)C(O)C2O)C(O)C(O)C1O)c1ccccc1` (stereo not given), for which the Potency entry in assay [1] and in assay [2] was “inactive” each time.

As to `COCC1OC(=O)c2coc3c2C1(C)C1=C(C3=O)C2CCC(=O)C2(C)CC1O` (stereo not given), the Potency entry in assay [1] and in assay [2] was “inactive” each time.

In the case of `Clc1ccc(N2C[C@H]3CC[C@@H](C2)N3)nn1`, the Potency entry in assay [1] is “inactive”.

As for `Cn1ncnc1COc1nn2c(-c3c(F)cccc3F)nnc2cc1C1CCC1`, the Potency entry in assay [1] was “inactive”.

Turning to `COc1ccccc1CN[C@H]1C2CCN(CC2)[C@H]1C(c1ccccc1)c1ccccc1`, the Potency result in assay [1] is “inactive”.

`C[C@]12CC[C@H]3[C@@H]([C@H](O)CC4=CC(=O)CC[C@@]43C)[C@@H]1CC[C@@H]2O`: the Potency entry in assay [1] and in assay [2] was “inactive” throughout.

For `CN1C(=O)N(c2ccc(C#N)c(C(F)(F)F)c2)C(=O)[C@]1(CO)c1ccccc1`, the Potency entry in assay [1] and in assay [2] was “inactive” throughout.

Consider `COc1cc(C(=O)O[C@H]2[C@@H]3C=CO[C@@H](O[C@@H]4O[C@H](CO)[C@@H](O)[C@H](O)[C@H]4O)[C@@H]3[C@@]3(CO)O[C@@H]23)ccc1O`, for which the Potency result in assay [1] and in assay [2] was “inactive” each time.

As to `COC1CC(OC2CCC3(C)C(CCC4C3CCC3(C)C(C5=CC(=O)OC5)C(OC(C)=O)CC43O)C2)OC(C)C1OC1OC(CO)C(O)C(O)C1O` (stereo not given), the Potency entry in assay [1] is “inactive”.

Consider `CN1C(=O)c2ccccc2NC(=O)[C@]12O[C@@H]2c1ccccc1`, for which, in assay [1], the Potency entry was “inactive”.

Take `C/C=C(\C)C(=O)OC1C(C)OC(OC2C(C)OC(OC3CCC4(C)C(=CCC5C4CCC4(C)C(C(C)OC6OC(COC7OC(CO)C(O)C(O)C7O)C(O)C(O)C6O)CCC54O)C3)CC2OC)C(O)C1OC` (stereo not given): the Potency entry in assay [1] and in assay [2] was “inactive” each time.

For `CCN1C[C@]2(OC(=O)c3ccccc3NC(C)=O)CC[C@H](OC)[C@@]34[C@@H]2C[C@@H]([C@@H]13)[C@@]1(O)C[C@H](OC)[C@H]2C[C@@H]4[C@]1(O)[C@H]2OC`, the Potency entry in assay [1] and in assay [2] was “inactive” throughout.

In the case of `COC1C(O)C(OC2CCC3(C=O)C(CCC4C3CCC3(C)C(C5=CC(=O)OC5)CCC43O)C2)OC(C)C1OC1OC(CO)C(O)C(O)C1O` (stereo not given), in assay [1], the Potency result was “inactive”.

Consider `CCC(C)(C#N)O[C@@H]1O[C@H](CO)[C@@H](O)[C@H](O)[C@H]1O` (stereo not given in full), for which the Potency entry in assay [1] is “inactive”.

In the case of `O=C1OC2(c3cc(Br)c(O)cc3Oc3c2cc(Br)c(O)[c]3[Hg])c2ccccc21` (stereo not given), the Potency entry in assay [3] was “inactive”.

As to `CN(C)[C@@H]1C(=O)C(C(N)=O)=C(O)[C@@]2(O)C(=O)C3=C(O)c4c(O)ccc(Cl)c4[C@@](C)(O)[C@H]3C[C@@H]12`, in assay [4], the Potency is 0.562 µM (active).

(Values after PubChem BioAssay (NCATS).)
